Screening data (PubChem)
KB-3-1 cytotox = qHTS assay for MDR1-selective chemotherapeutics: Primary screen using the parental adenocarcinoma cell KB-3-1; hit rate 1.4% among 400,000; AID 1347075, 2019; Potency, µM (top dose mostly 46.1 µM), actives largely listed as cytotoxic; KB-3-1 viability, CellTiter-Glo ATP luminescence, 72 h; also: nearly all actives have a fitted effect of over 60% in size
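Cells are dispensed, compounds pinned in, plates held at 37 °C for 72 h, then CellTiter-Glo is added and luminescence read after 10 minutes. Cell line: parental KB-3-1 in phenol-red-free DMEM, 10% FBS.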
KB-V1 MDR tox = qHTS assay for MDR1-selective chemotherapeutics: Primary screen using the drug-selected MDR subline cells KB-V1; KB-V1 MDR cells viability, CellTiter-Glo, 72 h; Potency, µM (highest dose often 46.1 µM), hits mostly cytotoxic; hit rate 3.4% among 400,000; AID 1347076, 2019; also: nearly all actives have a fitted effect of over 60% in size
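Following 72 h at 37 degrees C with compound, KB-V1 cell viability was read by CellTiter-Glo luminescence, medium being phenol-red-free DMEM plus 10% FBS; concentration-response parameters came from normalized, curve-fitted qHTS data.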
PINK1 modulator = A Quantitative High throughput Screen to Identify Chemical Modulators of PINK1 Expression; PINK1 immunofluorescence, high-content cytometry, 24 h; Potency, µM (series often up to 76.6 µM), most hits filed as activators; hit rate 0.2% among 410,000; AID 624263, 2012; active = well fitted activation curve with a large enough effect; inconclusive = small, poorly fitted or top-dose-only effect; cell line not stated here; also: nearly all actives have a fitted effect of over 65% in size
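Stable cell line treated 24 h with compounds at 5 concentrations (CCCP controls), then fixed and immunostained for PINK1 plus nuclear and cell stains; PINK1 immunofluorescence quantified by laser-scanning microplate cytometry.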
SW480 rerep = A quantitative high throughput screen for small molecules that induce DNA re-replication in SW480 colon adenocarcinoma cells | SW480 DNA re-replication, Hoechst DNA content imaging, 48 h | Potency, µM (top dose mostly 46.1 µM), usual class: activators | hit rate 1.8% among 340,000 | AID 624297, 2012; also: nearly all actives have a fitted effect of over 55% in size
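Cells (250 per well) received 23 nL compound or DMSO by pin tool and were kept 48 hr at 37 C, 5% CO2. Nuclei were then stained with Hoechst for 40 min and scanned for DNA content.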
MCF10A rereplic = A quantitative high throughput screen for small molecules that induce DNA re-replication in MCF 10a normal breast cells | hit rate 2.9% among 350,000 | Potency, µM (highest dose often 46.1 µM), usual class: activators | MCF 10A DNA re-replication, Hoechst nuclear intensity, 48 h; also: nearly all actives have a fitted effect of over 50% in size
A number is an active result; . = inactive; ? = inconclusive; / = no result given; [ ] = another dose, or the depositor's remark. Hits are enriched below; roughly 6.7% of the tested compounds scored in any of these assays. Unless noted, calls follow the shape of the dose curve; as a rule, active = well fitted curve in the direction sought with a large enough effect; inconclusive = small, poorly fitted or top-dose-only effect, or another doubt; inactive = no such curve, though single readings can be large; an effect the other way counts as inactive or inconclusive.

SMILES	KB-3-1 cytotox	KB-V1 MDR tox	PINK1 modulator	SW480 rerep	MCF10A rereplic
CC1=Nc2cc(C(=O)O)ccc2Sc2ccc(C)cc21	.	.	.	.	.
Cc1cccc(NC(=O)CN2C(=O)N/C(=C\c3ccc(-c4cccc(C(=O)O)c4)o3)C2=O)c1	.	.	.	18.4µM	16.4µM
O=C(NC(=S)Nc1cccc(Cl)c1N1CCCCC1)c1cccs1	?	?	?	?	3.3µM
O=C(Nc1ccc2ccccc2c1)Nc1nnc(Br)s1	?	.	/	/	/
COc1ccc(OCC(=O)NNc2c3ccccc3nc3ccccc23)cc1	?	4.6µM	.	.	?
Cc1cc(C)c(C(O)c2ncc(-c3cccc(F)c3)[nH]2)c(C)c1 (configuration not stated)	.	.	.	/	/
CCCc1cc(N2CCN(C(=O)c3ccco3)CC2)n2c(nc3ccccc32)c1C#N	.	.	.	?	21µM
CCOC(=O)c1ccc(-c2cccc(-c3cc(=O)oc4cc(OC)cc(OC)c34)c2)cc1	.	.	.	?	?
O=C(COc1ccc(Br)cc1Cl)NC1CCCCC1	?	18µM	.	.	.
Cc1ccnn1CCSCC(=O)O	.	.	.	.	20.6µM
CN(C)CC(CCC(CN(C)C)C(=O)c1ccccc1)C(=O)c1ccccc1 (configuration not stated)	16.4µM	8.2µM	.	?	?
Cc1ccc(C(=O)N2CCN(c3ccc(NC(=S)NC(=O)c4cccs4)cc3)CC2)cc1	?	.	.	10µM	?
CCN(CC)c1ccc(N)cc1	?	.	14µM	?	?
CCCCn1c(N)c(C(=S)NC(=O)CC(C)(C)C)c(=O)n(C)c1=O	?	?	.	.	20.6µM
O=C(OCc1cccc(Cl)c1)c1cc([N+](=O)[O-])ccc1N1CCOCC1	?	?	.	?	?
Cc1cccc2sc(NNC(=O)c3ccc(S(=O)(=O)N4CCCC(C)C4)cc3)nc12 (configuration not stated)	5.2µM	.	?	7.3µM	?
Cc1cccc(NC(=O)C2CCC(CNC(=O)[C@@H]3Cc4ccccc4CN3)CC2)c1 (some centres not stated)	.	.	.	.	.
CCc1ccccc1NC(=O)c1ccc2c(c1)N(Cc1cc(C)ccc1C)C(=O)c1ccccc1S2(=O)=O	.	.	.	/	/
Cc1c(C(=O)NCc2cccc(Cl)c2)sc(=O)n1Cc1cccc(F)c1	.	18µM	.	/	/
COc1ccc(C(=O)Nc2cccc(OC)c2)cc1	?	.	.	.	.
O=C(c1ccc(N2CCN(C(=O)c3ccccc3)CC2)cc1)c1cccc(F)c1	?	9.2µM	.	.	9.2µM
CCOC(=O)CSC1=C(C#N)C(c2ccc(Cl)cc2)CC(=O)N1 (configuration not stated)	.	.	.	.	.
S=C(NCCC1=CCCCC1)Nc1ccc(Cl)cc1	.	7.31µM	?	.	.
Cc1ccc(NC(=O)c2cc(C(C)(C)C)nn2Cc2ccccc2)cc1	?	?	.	.[9.22 µM]	?
CCCCn1c(=O)[nH]c(=O)c2c1nc(-c1ccc(OCCC)c(OCC)c1)n2CCOC	.	.	.	.	23.1µM
SMILES	KB-3-1 cytotox	KB-V1 MDR tox	PINK1 modulator	SW480 rerep	MCF10A rereplic
COc1ccc(NC(=O)c2sc(=O)n(Cc3ccc(F)c(Cl)c3)c2C)cc1OC	4.6µM	?	.	/	/
O=C(NCc1ccc(Cl)cc1)c1ccc2ccccc2n1	.	.	.	.	.
CC(=O)c1cccc(N(CC(=O)NC2CCCC2)C(=O)c2csnn2)c1	.	.	.	.	.
Cc1ccc(NC(=O)c2c(C)nn(-c3ccccc3)c2-n2cccc2)c(Cl)c1	.	.	.	/	/
COCCn1c(C)cc(C(=O)COC(=O)c2n[nH]c3ccccc23)c1C	.	9.2µM	.	.	?
COc1ccc(OC)c(CCNC(=O)c2c(C)nn(-c3ccc(F)cc3)c2-n2cccc2)c1	?	12µM	.	/	/
COC(=O)c1cccc(Cn2c(Cl)c(/C=N/Nc3ccccc3C)sc2=O)c1	.	?	?	10.3µM	25.9µM
Cc1ccc(C)c(N2CCN(C(=O)C(C)n3nc(C)c4sc5ccccc5c4c3=O)CC2)c1 (configuration not stated)	.	.	.	/	/
COc1ccc(CC(=O)N2CCc3cc(OC)c(OC)cc3C2COc2ccc(F)cc2)cc1 (configuration not stated)	.	7.3µM	.	/	/
CCOc1ccccc1CNC(=O)c1ccc(Sc2ccc(Cl)cc2)c(NC(C)=O)c1	.	18.4µM	.	?	.
O=C(CCN1CCC(c2ccccc2)C1)c1ccccc1 (configuration not stated)	.	.	.	?	?
COc1ccccc1NC1=C(Cl)C(=O)N(c2ccccc2)C1=O	.	.	.	10.3µM	.
O=C(NNc1ccccn1)C(=O)NNS(=O)(=O)c1ccc(Cl)cc1	?	18µM	.	?	?
CCCCN(C)CCNC(=O)c1ccc2c(c1)NC(=O)CN2	.	.	.	/	/
COc1ccc(-c2ccc(C#N)c(SCC(=O)Nc3sc4c(c3C#N)CCC4)n2)cc1OC	?	?	.	2.1µM	2.9µM
COCCCn1c(SCC(=O)Nc2ccc(OC)cc2)nc2c(sc3ccccc32)c1=O	.	.	.	/	/
O=C(C=Cc1ccccc1)c1cccs1	?	?	.	?	?
CC(C)C[C@H]1CNC(=S)N1C[C@H]1CCCN1C[C@H](Cc1ccc(O)cc1)N1C[C@H](Cc2ccccc2)N(CCc2ccccc2)C1=S	.	.	.	/	/
CCCCN(C=O)c1c(CC)nc2ccc(C(=O)N(C)Cc3ccccc3)cn12	.	.	.	/	/
CN1C[C@@H]2[C@@H]3C(=O)N(Cc4ccccc4)C(=O)[C@@H]3[C@](C)(C1=O)N2C(=O)c1ccc(F)cc1	.	.	.	.	.
Cc1ccc(F)cc1C(=O)N1CCCC(c2cc(C(=O)NCc3ccc(F)cc3)no2)C1 (configuration not stated)	.	.	.	/	/
CC1CCc2nc(/C(C#N)=C/c3cccnc3)sc2C1 (configuration not stated)	.	?	.	?	20.6µM
O=C(CCS(=O)(=O)c1cccc2nonc12)Nc1ccc(Br)cc1	.	?	.	.	.
COc1ccccc1CNC(=O)COC(=O)C1CCN(c2ccc(C(F)(F)F)cn2)CC1	.	.	.	4.6µM	.
Cc1ccc(Nc2nc(CSc3nnc(-c4ccccc4)n3C)cs2)cc1	?	.	.	.	?
Cc1ccc2[nH]c3c(c2c1)CCNC3=O	?	5.8µM	.	.	.
O=P(NCc1ccccc1)(OCc1ccccc1)OCc1ccccc1	.	9.2µM	.	.	.
CC(NC(=O)c1ccccc1NC(=O)CN1CCc2ccccc2C1)c1ccccc1 (configuration not stated)	?	18.4µM	.	?	25.9µM
Cc1ccc(C)c(OCC(=O)NCCNC(=O)COc2cc(C)ccc2C)c1	.	18µM	.	.	.
